In PubChem BioAssay (NCATS) one finds Potency data, which are given here for ten compounds.

Records with an inconclusive call do not appear. The source made the active and inactive calls. Calls follow the shape of the dose curve; as a rule, active = well fitted inhibition curve with a large enough effect; inconclusive = small, poorly fitted or top-dose-only effect; inactive = flat fitted curve, though single readings scatter.

Holding throughout (test): qHTS profiling for inhibitors of Plasmodium falciparum proliferation (AID 504749); also: nearly all actives have a fitted effect of over 60% in size
Holding throughout (conditions): P. falciparum in erythrocytes, SYBR Green DNA, 72 h; series mostly up to 28.7 µM
For orientation: Quantitative high-throughput screening tests each substance at several concentrations.

One assay deals with ATS95. The gist of the method: (§1)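 Readout was DNA-dye fluorescence from lysed cultures, ex 485/em 535 nm. Parasitized red cells had grown 72 h with compound; data scaled between 0.29 uM artemisinin and DMSO wells and corrected using vehicle-only plates.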
The subject of another assay is C2A. The gist of the method: as §1
In a further assay the test system is CP185. In a few lines:
as §1

The test system of a further assay is CP191. In a few lines:
as §1

Another assay deals with CP192. The gist of the method: as §1
The test system of the next assay is CP194. The gist of the method: as §1
The subject of the next assay is CP201. In a few lines: as §1
Another assay relates to CP203. The gist of the method:
as §1

Another assay relates to CP211. In a few lines: as §1
The next assay relates to CP215. The gist of the method:
as §1

In the next assay the test system is CP217. The gist of the method:
as §1

A further assay has as its system CP237. The gist of the method:
as §1

The next assay has as its system CP238. In a few lines:
as §1

A further assay has as its system CP247. The gist of the method:
as §1

Another assay deals with CP250. The gist of the method:
as §1

The next assay relates to CP252. The gist of the method:
as §1

For another assay, the system named is CP260. The gist of the method:
as §1

The next assay has as its system CP262. The gist of the method: as §1
The test system of the next assay is CP265. The gist of the method:
as §1

The test system of a further assay is CP256. The gist of the method:
as §1
Potency is read from the fitted curve at half-maximal effect.

For `O[C@@H]([C@H](O)[C@H](O)CBr)[C@H](O)CBr`, the Potency result in the assay on ATS95, in the assay with C2A, in the assay with CP185, in the assay with CP191, with CP192 and with CP194 was “inactive” each time. Besides, the Potency entry in the assay on CP201, with CP203, in the assay with CP211, with CP215, in the assay with CP217 and in the assay on CP237 was “inactive” throughout. The Potency entry with CP238, with CP247, with CP250, in the assay with CP252, in the assay on CP260 and in the assay with CP262 was “inactive” in each case. Moreover, the Potency result with CP265 was “inactive”.
Consider `CCCc1nc(C(C)(C)O)c(C(=O)OCc2oc(=O)oc2C)n1Cc1ccc(-c2ccccc2-c2nn[nH]n2)cc1`, for which the Potency result in the assay with ATS95, in the assay on C2A, in the assay with CP185, in the assay on CP191, in the assay on CP192 and in the assay with CP194 was “inactive” throughout. For the same compound, the Potency result in the assay with CP201, with CP203, in the assay on CP211, in the assay with CP217, in the assay on CP237 and in the assay on CP238 was “inactive” in each case. Also, the Potency result in the assay with CP247, in the assay on CP250, in the assay with CP252, with CP256, in the assay on CP260 and with CP262 was “inactive” each time. In addition, the Potency result in the assay with CP265 is “inactive”.
Take `C[C@H](N)C(=O)N[C@@H](C)P(=O)(O)O`: the Potency result with ATS95, in the assay on C2A, in the assay with CP185, in the assay with CP191, with CP192 and in the assay with CP194 was “inactive” each time. Also, the Potency entry with CP201, in the assay with CP203, in the assay on CP211, with CP217, in the assay with CP237 and in the assay on CP238 was “inactive” in each case. Further, the Potency result in the assay with CP247, in the assay on CP250, in the assay on CP252, with CP256, with CP262 and in the assay with CP265 was “inactive” each time.
For the compound `Cc1cc2nc3c(=O)[nH]c(=O)nc-3n(C[C@H](O)[C@H](O)[C@H](O)COP(=O)(O)OP(=O)(O)OC[C@H]3O[C@@H](n4cnc5c(N)ncnc54)[C@H](O)[C@@H]3O)c2cc1C`, the Potency result in the assay on ATS95, in the assay with C2A, in the assay with CP185, in the assay on CP191, in the assay with CP192 and with CP194 was “inactive” throughout. Besides, the Potency entry with CP201, in the assay on CP203, in the assay on CP211, in the assay with CP215, in the assay with CP217 and in the assay with CP237 was “inactive” throughout. For the same compound, the Potency entry in the assay with CP238, in the assay with CP250, in the assay on CP252, in the assay with CP256, with CP260 and in the assay on CP262 was “inactive” throughout. Further, in the assay on CP265, the Potency entry is “inactive”.
Regarding `COc1cc(C)c(/C=C/C(C)=C/C=C/C(C)=C/C(=O)O)c(C)c1C`, the Potency entry with ATS95, in the assay with C2A, in the assay with CP185, with CP191, in the assay with CP192 and in the assay on CP194 was “inactive” each time. For the same compound, the Potency entry in the assay with CP201, in the assay on CP203, with CP211, with CP217, in the assay on CP237 and with CP238 was “inactive” each time. For the same compound, the Potency result with CP247, in the assay on CP250, in the assay with CP252, in the assay with CP256, in the assay with CP260 and with CP262 was “inactive” in each case. Besides, the Potency entry with CP265 was “inactive”.
Turning to `N=C(N)c1ccc(/C=C/c2ccc(C(=N)N)cc2O)cc1`, the Potency with ATS95 is 10 µM (active); with C2A it was 3.98 µM (active); in the assay on CP185 it was 10 µM (active); in the assay with CP191, 1.41 µM (active); in the assay with CP192 it was 5.36 µM (active); in the assay on CP194, 6.01 µM (active). In addition, the Potency with CP201 was 12 µM (active); in the assay on CP203, 15.1 µM (active); in the assay on CP215 it was 5.36 µM (active); in the assay on CP217, 11.2 µM (active); in the assay with CP237, 5.01 µM (active); in the assay with CP238, 10 µM (active). Moreover, the Potency with CP247 is 10 µM (active); with CP250, 11.2 µM (active); with CP252, 15.8 µM (active); in the assay with CP256 it was 0.447 µM (active); in the assay with CP260 it was 11.2 µM (active); in the assay on CP262, 1.35 µM (active). In the assay with CP265, the Potency is 11.2 µM (active).
For `CCN(CC)CCC(=O)N1c2ccccc2Sc2ccc(C(F)(F)F)cc21`, the Potency result in the assay on ATS95, with C2A, in the assay with CP185, in the assay on CP191, with CP192 and in the assay with CP194 was “inactive” throughout. Further, the Potency result with CP201, in the assay on CP203, in the assay with CP211, in the assay on CP215, with CP217 and with CP237 was “inactive” throughout. Moreover, the Potency result with CP238, in the assay with CP250, in the assay with CP252, in the assay on CP260, in the assay with CP262 and in the assay with CP265 was “inactive” throughout.
For the compound `CCc1ncnc2cc(OC)c(OC)cc12`, the Potency result in the assay on ATS95, in the assay with C2A, in the assay on CP185, in the assay on CP191, in the assay with CP192 and in the assay with CP194 was “inactive” in each case. Further, the Potency result with CP201, in the assay with CP203, in the assay with CP211, with CP215, in the assay with CP217 and with CP237 was “inactive” throughout. Also, the Potency entry with CP238, with CP247, in the assay on CP250, with CP252, in the assay with CP256 and in the assay on CP262 was “inactive” in each case. In addition, the Potency entry with CP265 is “inactive”.
Take `C[C@]12CCC(=O)C[C@@H]1CC[C@@H]1[C@@H]2CC[C@]2(C)C=CC[C@@H]12`: the Potency result in the assay on ATS95, in the assay on C2A, with CP185, in the assay on CP191, in the assay with CP192 and in the assay on CP194 was “inactive” throughout. The Potency entry in the assay with CP201, in the assay with CP203, in the assay with CP211, in the assay on CP215, with CP217 and with CP238 was “inactive” in each case. Further, the Potency entry in the assay on CP247, in the assay with CP252, with CP256, in the assay on CP262 and in the assay with CP265 was “inactive” throughout.
`O=P(O)(O)OP(=O)(O)O`: the Potency result in the assay with ATS95, in the assay with C2A, in the assay with CP185, in the assay on CP191, in the assay with CP192 and with CP194 was “inactive” in each case. The Potency result with CP201, in the assay with CP203, in the assay on CP211, in the assay on CP215, with CP237 and with CP247 was “inactive” throughout. Moreover, the Potency entry in the assay on CP250, with CP256, with CP260 and with CP262 was “inactive” in each case.
